The values below come from PubChem BioAssay AID1851 (National Center for Advancing Translational Sciences (NCATS), 2009).

Where “and” joins values, the source holds several entries; their conditions need not be identical. Identical values can stand only once. In all, about 16,000 compounds went through this assay and about 5,100 (32%) were called active. Not shown: some 25% with an inconclusive outcome. Calls follow the shape of the dose curve; as a rule, active = well fitted curve in the direction sought with a large enough effect; inconclusive = small, poorly fitted or top-dose-only effect, or effect the other way; inactive = no such curve, though single readings can be large or run the other way. The list shows a part of the results. Square brackets hold non-standard residues; d marks the D form. Peptide text beside a SMILES is read from it. * marks the point of attachment. ξ: configuration not given here. Cbz = O=C(OCc1ccccc1)*; PhAc = O=C(Cc1ccccc1)*; OBn = c1ccc(CO*)cc1; ξA = CC(N)C(=O)O
% is scaled to controls: 0 for no effect and ±100 for the full control effect.

Chain of Cytochrome P450 3A4 (Homo sapiens) (P08684 whole entry, looked up): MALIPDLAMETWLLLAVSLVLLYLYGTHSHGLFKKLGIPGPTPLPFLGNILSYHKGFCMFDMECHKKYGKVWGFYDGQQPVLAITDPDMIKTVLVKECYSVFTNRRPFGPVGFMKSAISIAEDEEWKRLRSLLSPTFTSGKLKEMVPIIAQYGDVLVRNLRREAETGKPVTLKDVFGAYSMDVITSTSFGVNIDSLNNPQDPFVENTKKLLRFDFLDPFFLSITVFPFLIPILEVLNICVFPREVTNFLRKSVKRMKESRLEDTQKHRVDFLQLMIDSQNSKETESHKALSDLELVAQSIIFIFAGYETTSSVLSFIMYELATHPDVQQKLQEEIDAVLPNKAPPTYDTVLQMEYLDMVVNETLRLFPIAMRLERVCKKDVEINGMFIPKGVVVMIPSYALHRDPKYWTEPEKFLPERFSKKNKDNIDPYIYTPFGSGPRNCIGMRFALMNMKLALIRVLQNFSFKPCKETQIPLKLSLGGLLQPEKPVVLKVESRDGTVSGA

This test concerns the target Cytochrome P450 3A4 (Homo sapiens) (UniProt P08684). Kind of test: Cytochrome panel assay with activity outcomes. The note with it: recombinant CYP, pro-luciferin dealkylation, luminescence, p450-cyp3a4; series mostly up to 57.1 µM; activity, negative = inhibition: at the top concentration.
As a reminder, the AC50 is the concentration at which the activity in the assay is half-maximal. Regarding `CCOC(=O)CSc1nnc(CNC(=O)c2ccc(OC)cc2)n1C1CCCCC1`, the AC50 is 2 µM (active). In the case of `Cn1cnc([N+](=O)[O-])c1SCC(=O)O`, the activity, negative = inhibition was -11.5% [at 11.4 µM] (inactive). On the same count and under the same terms, in the case of `COc1ccc(NC(=O)N2CCC3(CC2)CCN(C(=O)c2ccco2)CC3)cc1` it was 20.5% (inactive). Take `CCCC1(C)Nc2ccccc2-c2nc3ccccc3n21` (configuration not stated): the AC50 is 12.6 µM (active). Consider `CN(C(=O)c1c(O)c2ccccc2n(C)c1=O)c1ccccc1`, for which the “activity, negative = inhibition” value was -26.7% (inactive).

Turning to `COc1ccc([C@@H](Nc2ncccn2)c2cc3c(cc2O)OCO3)cc1`, the AC50 is 2.51 µM (active). Consider `COc1ccc(C2CC(C(F)(F)F)n3nc(C(=O)N(C)Cc4cn(C)nc4C)c(Cl)c3N2)cc1` (configuration not stated), for which the AC50 is 2.51 µM (active). Still for that read-out and setting: next, `Cn1c(Sc2ccc(-c3cccnc3)n2C)ccc1-c1cccnc1`: 0.631 µM (active). `COCCn1c(=O)c(CCc2ccccc2)nc2cnc(Oc3cccc(Cl)c3)nc21`: the AC50 is 0.794 µM (active).

In the case of `Cc1cn(CC[C@H](N)C(=O)O)c(=O)[nH]c1=O`, the activity, negative = inhibition is -9% [at 11.4 µM] (inactive). Still for that read-out and setting: in the case of `COC(=O)CNC(=O)C(C)NC(=O)CNC(=O)OCc1ccccc1` (stereo not drawn) (Cbz-Gly-[ξA]-Gly-OMe) it was -0.615% [at 2.29 µM] (inactive); in that of `O=C(CNC(=O)Cc1ccccc1)NCC(=O)OCc1ccccc1` (PhAc-Gly-Gly-OBn), -26.1% (inactive).

Regarding `Nc1nc(-c2cccc([N+](=O)[O-])c2)cc(-c2cc(-c3cccc([N+](=O)[O-])c3)nc(N)n2)n1`, the activity, negative = inhibition was -1.01% [at 11.4 µM] (inactive). Take `Cc1c(Cl)c([N+](=O)[O-])nn1Cc1ccc(C(=O)N/N=C\c2cccc(Br)c2)o1`: the AC50 was 3.98 µM (active).

Regarding `CCNC(=O)C/C(C)=N/NC(=O)C12CC3CC(CC(C3)C1)C2`, the “activity, negative = inhibition” value is 18.8% [at 2.29 µM] (inactive).

As to `COc1ccc([C@@H](C)c2cc3c(cc2O)OCO3)cc1`, the AC50 was 2.51 µM (active).

Take `Nc1nc(Cl)nc2c1ncn2[C@@H]1O[C@@H](COP(=O)(O)OP(=O)(O)OP(=O)(O)O)[C@@H](O)[C@H]1O`: the “activity, negative = inhibition” value was 5.19% (inactive). For the compound `Cc1ccc(NC(=S)N2CCN(CCN3C(=O)c4cccc5cccc(c45)C3=O)CC2)cc1`, the AC50 was 4.47 µM (active). Consider `N#CC(=C(/N)Sc1ccccc1N)/C(C#N)=C(/N)Sc1ccccc1N`, for which the half-maximal activity concentration (AC50) was 316 nM (active) and 3.16 µM (active). Still for that read-out and setting: next, `Cc1ccccc1-c1nc(N2CCNCC2)c2ccccc2n1`: 25.1 µM (active). On to `COc1ccc(NC(=O)CSc2nnc(C3CC3)n2N)cc1`, for which the activity, negative = inhibition was -8.56% [at 11.4 µM] (inactive). Regarding `CC(C)(C)c1nc(SCC(=O)Nc2ccc3c(c2)OCCO3)c2ccccc2n1`, the AC50 is 7.08 µM (active). For the compound `COc1cc(Br)cc2cc(C(=O)NCC3CCCO3)c(=O)oc12` (configuration not stated), the “activity, negative = inhibition” value was -9.38% (inactive). With `CCn1cc(-c2nnnn2-c2ccc(Cl)cc2)c(=O)c2ccccc21`, the AC50 is 12.6 µM (active). For `C[C@]1(c2ccccc2)O[C@@H]2C[C@@H]3[C@@H]4CCC5=CC(=O)C=C[C@@]5(C)[C@]4(F)[C@H](O)C[C@]3(C)[C@@]2(C(=O)CO)O1`, the AC50 is 3.16 µM (active). On the same count and under the same terms, in the case of `COc1ccc(C(=O)N2CCC[C@@]3(CCN(C(=O)Nc4cccc(C#N)c4)C3)C2)cc1` it was 7.94 µM (active); in that of `Cc1cc(OCCn2cc(/C(N)=N/O)c3ccccc32)ccc1Cl`, 11.2 µM (active). On the same count and under the same terms, in the case of `Cc1ccc(Cc2cnc(NC(=O)c3cccs3)s2)cc1` it was 7.94 µM (active). With `CCCCSc1nnc(-c2ccc(C)cc2)n1C`, the “activity, negative = inhibition” value is 9.47% (inactive). The same measure, in the same setting: in the case of `CC(=O)c1cnc2cc(C)nn2c1C` it was 27% (inactive). Regarding `Clc1ccc2oc(-c3cccnc3)nc2c1`, the “activity, negative = inhibition” value was -3.98% (inactive). On the same count and under the same terms, in the case of `CCOC(=O)c1c(-c2ccccc2)nc2ccc(Cl)cn12` it was -22.1% (inactive).

For the compound `C=CCSc1nc2ccccc2n1C(=O)/C=C/c1cc(OC)c(OC)c(OC)c1`, the AC50 was 7.94 µM (active). Turning to `Cc1ccc(S(=O)(=O)NC(CC(C)C)C(=O)Oc2ccc3c4c(c(=O)oc3c2)CCC4)cc1` (configuration not stated), the AC50 was 14.1 µM (active).

`CCCCCSc1nnc(C)c(=O)[nH]1`: the “activity, negative = inhibition” value was 1.88% (inactive). Turning to `Cc1cc(N)n(-c2ccccc2)n1`, the “activity, negative = inhibition” value was -14.7% (inactive).

With `CCn1c(SCC(=O)N2CCOCC2)nc2oc3c(Cl)cc(Cl)cc3c(=O)c2c1=O`, the AC50 was 11.2 µM (active). Turning to `O=S(=O)(c1ccccc1)N1CCC2(CCCN(c3ncccn3)C2)CC1`, the AC50 was 12.6 µM (active). Take `CSc1nc(N)c2ncn([C@@H]3O[C@@H](COP(=O)(O)OP(=O)(O)O)[C@@H](O)[C@H]3O)c2n1`: the “activity, negative = inhibition” value is -2.32% (inactive). Regarding `Cn1ncc([N+](=O)[O-])c1C(=O)Nc1ccc2c(c1)OCCO2`, the “activity, negative = inhibition” value is -20.7% (inactive). The same measure, in the same setting: next, `O=c1c(-c2ccccc2)nc2cnc(N3CCOCC3)nc2n1Cc1cccs1`: -5.52% (inactive). For the compound `O=C(Nc1ccc(S(=O)(=O)N2CCCC2)cc1)c1ccc(CN2CCOCC2)cc1`, the activity, negative = inhibition was -3.74% [at 2.29 µM] (inactive). Consider `COc1ccc(-n2c(C)cc(C=O)c2C)cc1Cl`, for which the activity, negative = inhibition is 6.7% [at 2.29 µM] (inactive). Regarding `Cn1c(O)c(C(C#N)=C2N=c3ccccc3=N2)c2ccccc21`, the half-maximal activity concentration (AC50) was 3.55 µM (active).

Take `Fc1ccc2nc(Nc3nc4c(s3)CCCC4)sc2c1`: the AC50 was 22.4 µM (active). For `Cc1c(Nc2cc(N3CCCC(C)C3)c3nonc3c2[N+](=O)[O-])c(=O)n(-c2ccccc2)n1C` (configuration not stated), the “activity, negative = inhibition” value is -11.2% (inactive). On the same count and under the same terms, in the case of `C#CCSc1n[nH]c(-c2ccco2)n1` it was -10.2% [at 11.4 µM] (inactive). On the same count and under the same terms, in the case of `CN(C)C=Nc1ccc2nn(-c3ccccc3)nc2c1` it was -3.41% [at 2.29 µM] (inactive); in that of `CCCCCCCCCCCCCC(=O)O[C@H](CC(=O)O)C[N+](C)(C)C`, -18.2% (inactive).

On to `COc1ccccc1-c1cc(NCc2cccc(C)c2)ncn1`, for which the AC50 was 6.31 µM (active). The same measure, in the same setting: next, `Fc1ccc2c(c1)C(c1ccncc1)=NNC(c1ccc(Cl)cc1)=N2`: 1.78 µM (active); `CS(=O)(=O)Nc1cccc(-c2cncnc2-n2ccnc2)c1`: 7.94 µM (active). Same read-out and setting: next, `c1csc(CNc2nc(-c3ccoc3)nc3ccccc23)c1`: 7.94 µM (active).

Take `N#Cc1cccc(-c2cc(-n3ccnc3)ncn2)c1`: the AC50 is 0.398 µM (active). With `C[N+]1(C)CCC(=C(c2ccccc2)c2ccccc2)CC1`, the activity, negative = inhibition is -28% [at 25.6 µM] (inactive). For `NC(N)=NC(N)=Nc1ccccc1` (tested in a mixture with another compound), the activity, negative = inhibition is -12.3% [at 11.4 µM] (inactive). The same measure, in the same setting: next, `O=C(O)CCC(=O)N1CCc2cc(S(=O)(=O)N3CCCCC3)ccc21`: 3.03% (inactive).
